An excerpt weighted towards active compounds, which were near 2.2% of everything screened.
LMP1 NFkB inh = reduces LMP1-driven NF-kappaB luciferase signal. LMP1-induced NF-kappaB luciferase reporter cells, luminescence. inhibition, % at 12.5 µM. 350,000 compounds, 0.69% hits. AID 504558; in the data active = inhibition above about 41%; inconclusive = no clear call, values can overlap the other calls
LGR2 antag = Drosophila LGR2 receptor signaling inhibition | HEK293 LGR2, CRE-luciferase, bursicon-stimulated, 4 h | inhibition, % at 9.99 µM | 380,000 compounds, 0.35% hits;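 active = drop in luminescence signal, shown as inhibition above about 50% in the replicate tests, limit read from the data, passing the limit was not always enough; inconclusive = probably only some replicates passing the limit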;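 note: agonist challenge used bursicon conditioned medium at about half maximal strength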
PAX8 inh HTS = lowers PAX8-driven luciferase in RMG-I cells; RMG-I TPO-luciferase reporter, SteadyGlo, 24 h; 360,000 compounds, 1.2% hits; AID 652154; inhibition, % at 12.6 µM;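 active = mean replicate inhibition at least 60% with every replicate also reaching 60%; inconclusive = only one of the two criteria is met; inactive = mean below 60% and not all replicates reaching 60%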;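 note: luciferase light reporting Pax8 driven TPO promoter activity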
PGC1a acetyl inh = modulators of PGC1a acetylation; inhibition, % at 15.6 µM; U2OS PGC1a acetylation, AlphaScreen anti-acetyl-lysine; with virally co-expressed GCN5 acetyltransferase; 350,000 compounds, 0.17% hits; AID 651687;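 active = every replicate shows inhibition of at least 40%; inconclusive = mean inhibition at least 40% but some replicate below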
EWS-Fli inh = EWS/Fli transcriptional activity inhibition. A673 NR0B1-luciferase reporter, viability-normalised. inhibition, % at 12.6 µM. 350,000 compounds, 0.67% hits. AID 651661;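 active = mean inhibition of at least 50% after viability correction, with every replicate also passing that limit; inconclusive = mean reaches 50% but only one of two replicates passes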;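 note: firefly luciferase signal divided by Alamar Blue viability fluorescence both relative to DMSO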
MITF TRPM1 inh = MITF TRPM1 promoter inhibition in SK-MEL-5 cells; inhibition, % at 12.5 µM; 330,000 compounds, 0.83% hits; AID 488899; SK-MEL-5 TRPM1 promoter luciferase, 24 h;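 active = mean inhibition across replicates of 60% or more, whatever share of single replicates reaches that level; inconclusive = some that reach 60%, reason not given; inactive = mean inhibition across replicates below 60%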
Hits are given with their value; - = inactive; ? = inconclusive; . = not tested or not shown.

SMILES | LMP1 NFkB inh | LGR2 antag | PAX8 inh HTS | PGC1a acetyl inh | EWS-Fli inh | MITF TRPM1 inh
O=C(N/N=C/c1ccc(F)cc1)c1c(O)c2ccccc2[nH]c1=O | - | - | - | ? | - | 63
OCCNCCOc1ccccc1-c1ccccc1 | - | . | - | - | . | -
CCCCC[n+]1ccn(C2=C([O-])c3ccccc3C(=O)/C2=N\S(=O)(=O)c2ccc(Br)cc2)c1 | - | . | - | - | - | 85
Cc1oc2c(c1C(=O)c1ccc(Cl)cc1)C(=O)C(=O)c1ccccc1-2 | 89.9 | . | . | - | . | -
N/C(=N\OC(=O)c1ccccc1Cl)c1ccccc1 | - | 60 | . | - | . | -
Cc1ccc(S(=O)(=O)N2CC[C@@H]3[C@H]2c2cc(C#Cc4cccc(F)c4)ccc2N[C@@H]3CO)cc1 | . | - | - | - | - | .
Cc1ccc(-n2ncc(C(=O)Nc3cc(Cl)ccc3Cl)c2C2CCNCC2)cc1 | - | - | - | . | - | -
COc1ccc(S(=O)(=O)Nc2ccc3c(c2)C(=O)N([C@H](C)CO)C[C@@H](C)[C@H](CN(C)Cc2ccc(Cl)c(Cl)c2)OCCCC[C@@H](C)O3)cc1 | . | - | 66 | - | - | .
O=C1/C(=C/c2ccccc2F)SC(=S)N1CCC(=O)N1CCCCC1CCO (configuration not stated) | - | - | - | . | . | -
O=C(C[C@H]1C=C[C@@H](NC(=O)Nc2ccccc2F)[C@@H](CO)O1)NCc1ccccc1 | . | - | . | - | - | .
COc1c(O[C@@H]2O[C@H](CO)[C@@H](O)[C@H](O)[C@H]2O)cc2c(c1OC)-c1ccc(SC)c(=O)cc1C(NC(C)=O)CC2 (some centres not stated) | - | - | - | . | - | -
C[C@@H]1CCCCO[C@H](CN(C)S(=O)(=O)c2ccc(Cl)cc2)[C@H](C)CN([C@H](C)CO)C(=O)c2cc(NS(=O)(=O)c3cccs3)ccc2O1 | . | - | - | - | - | .
O=C(N[C@@H]1CC[C@H](CCNS(=O)(=O)c2cccc(Cl)c2)O[C@@H]1CO)c1ccncc1 | . | - | - | - | - | .
CC(=O)CC1c2ccccc2C=C(c2ccsc2)N1c1ccc(-c2cccs2)cc1 (configuration not stated) | . | - | 74.7 | . | - | .
CC(=O)O[C@H]1C(=O)[C@@]2(C)C([C@H](OC(=O)c3ccccc3)[C@]3(O)C[C@H](OC(=O)[C@H](O)[C@@H](NC(=O)c4ccccc4)c4ccccc4)C(C)=C1C3(C)C)[C@]1(OC(C)=O)CO[C@@H]1C[C@H]2O (some centres not stated) | - | - | . | - | 54.5 | .
N#C[C@H]1[C@@H](c2ccc(-c3cccc(F)c3)cc2)[C@H](CO)N1C(=O)NC1CCCCC1 | . | - | . | - | - | .
COC(=O)CSc1ncccc1-c1nc2ccccc2[nH]1 | - | . | . | - | . | -
CC1=C(C(=O)Nc2cccc(F)c2)C(c2ccsc2)C2=C(CC(C)(C)CC2=O)N1 (configuration not stated) | - | - | - | . | 54.1 | -
C[C@@H]1CCCCO[C@H](CN(C)Cc2ccc(C(F)(F)F)cc2)[C@H](C)CN([C@H](C)CO)C(=O)c2cc(NS(=O)(=O)c3cccs3)ccc2O1 | . | - | 99.3 | - | - | .
N/C(=N/OC(=O)c1ccccc1Cl)c1nonc1N | - | - | - | - | - | -
CCOC(=O)SC1=N/C(=C\c2ccc(N(C)C)cc2)C(=O)S1 | - | - | . | - | - | -
C[C@@H]1CN([C@@H](C)CO)C(=O)Cc2cc(NC(=O)C3CC3)ccc2O[C@@H]1CN(C)Cc1ccccc1 | . | - | - | . | - | .
C[C@H]1CN([C@@H](C)CO)C(=O)c2cc(N(C)C)ccc2O[C@@H]1CN(C)S(C)(=O)=O | . | - | - | - | - | .
O=C(C[C@@H]1C[C@H]2c3cc(NC(=O)Nc4ccccc4F)ccc3O[C@H]2[C@H](CO)O1)NCc1ccc(Oc2ccccc2)cc1 | . | - | 75 | - | - | .
CC1(C)CC(=O)C=C(NCc2ccco2)C1 | - | . | . | 40 | . | -
SMILES | LMP1 NFkB inh | LGR2 antag | PAX8 inh HTS | PGC1a acetyl inh | EWS-Fli inh | MITF TRPM1 inh
O=C(C[C@@H]1CC[C@@H]2[C@H](COC[C@@H](O)CN2Cc2ccccc2F)O1)N1CCc2ccccc2C1 | . | - | - | - | - | .
O=C(Nc1ccccc1)N1C[C@@H]2N[C@H](C1)[C@@H]2c1ccc(/C=C/c2ccccc2)cc1 | . | - | 113 | - | - | .
Cc1noc(C)c1S(=O)(=O)N(C)C[C@H]1Oc2ccc(NS(=O)(=O)c3ccc(Cl)cc3)cc2CC(=O)N([C@@H](C)CO)C[C@H]1C | . | - | - | - | - | .
C[C@H](CO)N1C[C@H](C)[C@H](CN(C)CC2CC2)OCCCC[C@H](C)Oc2ccc(NC(=O)Nc3ccc(C(F)(F)F)cc3)cc2C1=O | . | - | 73 | - | - | .
CC(C)C#Cc1ccc2c(c1)O[C@H](CN(C)C(=O)Cc1ccccn1)[C@H](C)CN([C@@H](C)CO)S2(=O)=O | . | - | . | - | - | .
COc1ccc(CN(C)C[C@H]2OCCCC[C@H](C)Oc3ccc(NS(=O)(=O)c4ccc(F)cc4)cc3C(=O)N([C@H](C)CO)C[C@H]2C)cc1 | . | - | - | - | - | .
O=C(O)c1ccc2c(c1Nc1ccccc1)C(=O)c1ccccc1C2=O | 43 | - | - | . | - | -
CC(C)NC(=O)N1Cc2cc(C(=O)NCC(F)(F)F)nc(-c3cccc(-c4cc5ccccc5o4)c3)c2[C@H]1CCO | . | - | 85 | - | . | .
N#Cc1cccc(-c2ccc(C3[C@@H]4CN(C(=O)Cc5ccccc5)C[C@H]3N4)cc2)c1 (some centres not stated) | . | - | - | - | - | .
O=C(c1ccco1)N1CCN(S(=O)(=O)/C=C/c2ccccc2)CC1 | 49 | - | - | - | - | -
C[C@@H]1CN([C@@H](C)CO)C(=O)c2cc(-c3ccncc3)cnc2O[C@H]1CN(C)Cc1ccc(Oc2ccccc2)cc1 | . | . | . | - | - | .

Compound activity (PubChem BioAssay)
